From PubChem BioAssay (NCI)
This is part of a sample that, as a whole, favours compounds with a hit. Of some 83,000 tested, about 20% had one in any assay.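 Values shown are percent growth following 48 h exposure of cells in 96-well plates to a single concentration of compound; below 10 was considered active.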 Values without a mark were called inactive. The source made the active and inactive calls.

test system: HL-60(TB) leukemia; experiment: NCI-60 one-dose screen, 48 h (100 = growth as untreated, 0 = no growth, -100 = all killed); settings: 10 µM unless noted

SMILES	growth
C=C1C(=O)O[C@H]2[C@H]1CC/C(COC(=O)NCc1nc3ccccc3[nH]1)=C\CC[C@@]1(C)O[C@@H]21	17%
COc1ccc(NC(=O)COc2ccccc2)c(C(N)=O)c1	-7.37% (active)
Cc1c(CN)cc(-c2ccc(Cl)cc2)n1-c1ccccc1	86.9%
CCc1nn2c(-c3cc(OC)c(OC)c(OC)c3)c(-c3cc(OC)c(OC)c(OC)c3)nc2s1	59.3%
O=C1NC(=S)NC(=O)C1=Cc1cn(Cc2ccccn2)c2ccccc12	32.5%
Nc1ccccc1SC1CC(=O)N(c2ccc(I)cc2)C1=O (stereo not given)	65.6%
COC(=O)C1CCc2sc3ncnc(Nc4cn[nH]c4C(=O)Nc4ccc(CN5CCN(C)CC5)cc4)c3c21 (stereo not given)	-28.8% (active)
CCCCOC(=O)/C=C\C(=O)NC(N)=O	56.8%
COc1ccc(-c2cc(-c3ccc(Nc4nc(Nc5ccc(Cl)cc5)nc(Nc5ccc(Cl)cc5)n4)cc3)no2)cc1	-43.5% (active)
COc1ccc(NC(=O)c2ccc(NC3=C(c4ccc(Cl)cc4)C(=O)NC3=O)cc2)cc1	80.3%
CCOC(=O)c1cc(C#N)n2ccc3ccccc3c12	92.1%
COc1ccc(-c2nc(N=Nc3c(O)[nH]c4ccccc34)nc(N3CCOCC3)c2C#N)cc1	90.5%
CN1C(=O)/C(=C/c2ccc(C(=O)Nc3ncc(Cc4ccc(F)cc4)s3)cc2)SC1=S	37.6%
C=C(c1ccc(OC)c(/C=C/C(=O)c2cc(OC)c(OC)c(OC)c2)c1)c1cc(OC)c(OC)c(OC)c1	12.8%
O=C1/C(=C/c2ccc(Br)cc2)C=C(c2ccccc2)N1CCc1ccccc1	83.8%
CN1CCN(Cc2ccc(NC(=O)c3cncc(C#Cc4ncc5cnccn45)c3)cc2C(F)(F)F)CC1	24.8%
Cc1ccc2c(-c3cc(-c4ccccc4)nc(N)c3C#N)cc(=O)oc2c1	117%
Cn1nc(C(F)(F)F)cc1-c1c[nH]c(OCc2ccc(Cl)cc2)c(-c2ccc(Cl)c(C(F)(F)F)c2)c1=O	-28% (active)
O=C1COCCN1c1ccc(NCc2cn(Cc3ccccc3)c3ccccc23)cc1	99.1%
O=c1[nH]cc(/C=N\Nc2ccccc2)c(=O)[nH]1	0.751% (active)

SMILES	growth
Nc1[nH]c(=S)nc2oc(-c3ccccc3)c(-c3ccccc3)c12	90.5%
Cc1nn(C)c2ncnc(N/N=C/c3cccc(O)c3O)c12	-1.19% (active)
CN1CCN(CC(=O)Nc2ccc(-c3nc4ccccc4s3)cc2)CC1	96.4%
Cc1cc(=O)c2c(C)ccc(C)c2[nH]1	96.7%
CC(=O)c1c(C)nc2ccccc2c1/C=C/c1ccc(F)cc1	95.6%
CS(=O)(=O)Nc1cc(-c2cc3ncc(C#N)c(Nc4ccc(Oc5ccccc5)c(Cl)c4)c3s2)cnc1Cl	64.6%
COc1cc(NCC(O)CN(CC(C)C)CC(C)C)c2ncccc2c1 (stereo not given)	62.7%
OCCN1CCN(c2nc(Nc3ccc(-c4nc5ccccc5[nH]4)cc3)c3cn[nH]c3n2)CC1	-65.8% (active)
CCC(=O)OCc1cccc(OC)c1	53.7%
C/C(=N/N=C(N)N)c1ccc(Cl)cc1	171%
Nc1nc(N)c2cc(S(=O)(=O)c3cccc(C(F)(F)F)c3)ccc2n1	30.9%
COc1ccc(-c2nc(/C=N/Nc3cc(C)nc4ccc(Br)cc34)c(C)o2)cc1	-51.5% (active)
O=C(Nc1cccc(Br)c1)Oc1cccc2cccnc12	4% [100 µM] (active)
COc1ccc(-n2c(-c3ccc(NC(=O)CCCl)cc3)nnc2-c2cc(OC)c(OC)c(OC)c2)cc1	-12.6% (active)
COc1ccc(NC(=O)c2sc3nc(C)c(C(=O)c4ccccc4)cc3c2N)cc1	78.8%
NC(N)=N/N=C\c1ccc(OCc2ccccc2)cc1	43.1%
O=c1c2cccc3c(N4CCCC4)ccc(c32)c2nc3ccccc3n12	72%
CC1=NN(c2cccc(Cl)c2)C(=O)/C1=C\c1cn(CC(O)CN2CCCCC2)c2ccccc12 (stereo not given)	25.7%
Nc1ccc([N+](=O)[O-])cc1N=C/C=C/c1ccccc1	9.14% (active)
CC(C)C1CCC(C)C(O)C1 (stereo not given)	103%
